# Reference: PubChem BioAssay AID1159606 (Sanford-Burnham Center for Chemical Genomics, 2016)
# The whole screen tested about 360,000 compounds, of which about 7,300 (2%) were called active. Cut-off read from the data, not from the text of the source: active = inhibition above about 50%; inactive = the rest. The full list was thinned out, with actives kept by preference.
# Assay: inhibitors of TWEAK-Fn14 signaling, primary screen, luciferase reporter cells, uHTS (AID 1159606)
# Conditions: TWEAK-stimulated Fn14 reporter cells, luciferase luminescence, 8 h; at 10 µM; stronger effect = higher value
row,Structure (SMILES),inhibition
1,O=C1NC(=O)N(CCc2ccc(F)cc2)C(=O)/C1=C/C=C/c1ccccc1,79.4% (active)
2,COc1ccccc1N1CCN(C(CNC(=O)Oc2ccccc2)c2cccnc2)CC1 (stereo not given),3.6% (inactive)
3,COC(=O)C1=C(c2ccc(OCc3ccccc3)cc2)C[C@@H]2CC[C@H]1N2C(=O)NCc1cccc(F)c1,37.4% (inactive)
4,COc1cccc(-c2nc3ccc(N4CCN(C)CC4)cc3[nH]2)c1,-27.5% (inactive)
5,CC(C)c1ccc(O)c(CN2CCN(c3ccccc3)CC2)c1,4.05% (inactive)
6,C[C@]12CC[C@H](O)C[C@H]1CC[C@@H]1C2CC[C@]2(C)[C@@H](C3=CC(=O)OC3)[C@@H](O)C[C@]12O (stereo not given in full),56.4% (active)
7,CN1CCN(/N=C/c2c[nH]c3ccccc23)CC1,4.46% (inactive)
8,COc1ccc(C2C=C(C)Oc3c2c(=O)oc2ccccc32)cc1OC (stereo not given),1.69% (inactive)
9,C[C@]12CCC3C(CC[C@H]4[C@H](O)[C@H](O)CC[C@]34C)C1CCC2=O (stereo not given in full),96.5% (active)
10,CCOC(=O)[C@]12Cc3ccccc3[C@H]1N(C1CCCCC1)C(=O)c1cc(OC)ccc12,42.5% (inactive)
11,CC1C(=O)OC2CCN3CC=C(COC(=O)C(C)(O)C1(C)O)C23 (stereo not given),-18.7% (inactive)
12,COC(=O)C1=C(c2ccc(F)cc2F)C[C@@H]2CC[C@H]1N2C(=O)NC1CC1,10.7% (inactive)
13,Cc1ccc2c(c1)=C/C(=C\c1c(O)[nH]c(=O)[nH]c1=O)C(=O)N=2,-3.63% (inactive)
14,COc1ccccc1OC(=O)c1ccc(C)c(S(=O)(=O)N2CCOCC2)c1,5.54% (inactive)
15,COc1ccccc1C1=NCc2nnc(CSC)n2-c2ccc(Cl)cc21,12.6% (inactive)
16,CCNc1nc2[nH]c(=O)c3c(c2s1)OC(N)=C(C#N)C3c1cccs1 (stereo not given),19.6% (inactive)
17,COC1=CC=C2[C@H]3Cc4ccc(OC)c5c4[C@@]2(CCN3C)C1O5 (stereo not given in full),-16% (inactive)
18,O=C(NC1CCCCC1)N1Cc2cc(N3CCCCC3)ccc2-n2nncc2C1,-46.7% (inactive)
19,O=c1[nH]c2ccccc2n1C1CCN(C(c2ccnc3ccccc23)c2nnnn2Cc2ccccc2)CC1 (stereo not given),27.5% (inactive)
20,CCN(N=Nc1nonc1OC)c1nonc1OC,-11.1% (inactive)
21,CC(=NCc1ccc2c(c1)OCO2)c1c(O)[nH]c(=O)[nH]c1=O,-1.24% (inactive)
22,CCOC(=O)C1=C(C)OC(N)=C(C(=O)OC)C12C(=O)Nc1ccc(Br)cc12 (stereo not given),-9.87% (inactive)
23,CC(=O)c1ccc(OC(NC(=O)Cc2ccccc2)C(Cl)(Cl)Cl)cc1 (stereo not given),-4.23% (inactive)
24,COC(=O)C1=C(c2ccc3ccccc3c2)C[C@@H]2CC[C@H]1N2C(=O)NCCO,6.86% (inactive)
25,CSc1nc2ccc(C)cc2c(=O)n1-c1cccnc1,0.75% (inactive)

row,Structure (SMILES),inhibition
1,Cc1cc2ccccn2c1C(C[N+](=O)[O-])c1c(F)cccc1Cl (stereo not given),102% (active)
2,CCN(CC)C(=O)Oc1ccc(NC(=O)N2CCOCC2)cc1,12.2% (inactive)
3,N#CC1=C(N)Oc2c(c(=O)oc3ccccc23)C1c1ccccc1OC(=O)c1cccs1 (stereo not given),51.3% (active)
4,CCC/C(=N\O)c1c[nH]c2ccccc12,-11.5% (inactive)
5,O=C(NCC1=C(c2ccc3ccccc3c2)C[C@@H]2CC[C@H]1N2Cc1ccco1)c1cccs1,-11.2% (inactive)
6,COc1ccc2[nH]c3c(c2c1)CCN[C@H]3C,75.7% (active)
7,COC1C(O)C(C)OC(OC2CCC3(C=O)C(CCC4C3CCC3(C)C(C5=CC(=O)OC5)CCC43O)C2)C1O (stereo not given),80.6% (active)
8,Cc1ncoc1C(=O)NCC1=C(c2cccc3ccccc23)C[C@@H]2CC[C@H]1N2Cc1ccco1,-0.7% (inactive)
9,CCN1CCN(c2nc3c(c(=O)[nH]2)CCC3)CC1,14.3% (inactive)
10,C/C(=N/O)c1ccc2ccc3ccccc3c2c1,2.22% (inactive)
11,CN1CCN(Cc2ccccc2C(F)(F)F)CC1,0.88% (inactive)
12,O=C1NC(=O)C(CCOc2ccccc2)(CCc2ccccc2)C(=O)N1,-21.8% (inactive)
13,O=c1[nH]c(=O)n(-c2ccc(F)cc2)c(O)c1C=NCCN1CCCCC1,6.59% (inactive)
14,Cc1ccc(P(=S)(c2ccc(C)o2)N2CCOCC2)o1,73.2% (active)
15,O=Cc1cn(Cc2ccc(F)cc2Cl)c2ccccc12,56.5% (active)
16,C[C@]12CCC3C(CC[C@H]4[C@H](O)[C@H](O)CC[C@]34C)C1CC[C@@H]2O (stereo not given in full),-13.2% (inactive)
17,COc1ccc2c(c1)NP(=S)(c1ccccc1)N2 (stereo not given),-0.5% (inactive)
18,CCC(C)(O)C(=O)OC1C(=O)OC2CC3C(C)=CC(=O)C(O)C3(C)C3C4(O)OCC23C1C(C)C4O (stereo not given),99.5% (active)
19,CCN1CC2C3CCC(C)(O3)C2C1 (stereo not given),2.33% (inactive)
20,Cc1cccc(-n2c(C)nc3cc(C(=O)N4CCC5(CC4)OCCO5)ccc32)c1,-8.93% (inactive)
21,CCOC(=O)[C@]12Cc3cc(OC)ccc3[C@H]1N(C(C)C)C(=O)c1ccccc12,25.1% (inactive)
22,Cc1ccc(N(C)C(=O)Oc2cccc3ccc(C)nc23)cc1,-2.35% (inactive)
23,CN(C)c1ccc(/C=C2\CC3C4CC=C5CC(O)CCC5(C)C4CCC3(C)C2=O)cc1 (stereo not given),-57.2% (inactive)
24,CCC(=O)OC(Cc1ccccc1)(c1ccccc1)C(C)CN(C)C (stereo not given),3.52% (inactive)
25,Cc1cc(C(=O)OCC(=O)Nc2c(F)cccc2F)c(C)n1C1CC1,4.53% (inactive)

row,Structure (SMILES),inhibition
1,CCCn1c(C(=O)c2ccccc2OC)nc2ccccc21,-3.91% (inactive)
2,c1cc2c(cc1[C@H]1OC[C@H]3[C@@H]1CO[C@@H]3c1ccc3c(c1)OCO3)OCO2,-20.1% (inactive)
3,C[C@]12CC[C@H](O)CC1=C([N+](=O)[O-])CC1C2CC[C@@]2(C)C1CC[C@@H]2O (stereo not given in full),1.49% (inactive)
4,CC(=CCOc1ccc2ccc(=O)oc2c1)C1=CC(=O)C(C)(C)O1,70.4% (active)
5,COCc1cc(OC(=O)N(C)C)nc(-c2ccc(C)c(Cl)c2)n1,6.49% (inactive)
6,Fc1cccc(F)c1CN1CCN(Cc2c(F)cccc2F)CC1,92.7% (active)
7,Cc1cc(N2C(=O)C3CCCN3C2c2ccc(Cl)c(Cl)c2)no1 (stereo not given),-3.31% (inactive)
8,C[C@H]1CN([C@@H](C)CO)C(=O)CCCn2nncc2CO[C@H]1CN(C)C(=O)Oc1cccc2ccccc12,9.18% (inactive)
9,CN(C)CC1Oc2ccccc2OC1(O)c1ccccc1 (stereo not given),79.6% (active)
10,NC(=O)Nc1cccc(C(F)(F)F)c1,-2.53% (inactive)
11,CNC(=O)O/N=C(\N)Cc1csc2ccccc12,16.5% (inactive)
12,Cc1cccc(-n2c(O)c(C=NC34CN5CN(CN(C5)C3)C4)c(=O)[nH]c2=O)c1,-1.26% (inactive)
13,CCCCCCCCCCCCn1ccc(=N)cc1,74% (active)
14,OC1/C(=C/c2ccc(C(F)(F)F)cc2)N2CCC1CC2 (stereo not given),-3% (inactive)
15,COC(=O)CN(CCCl)P1(=O)OCCCN1CCCl (stereo not given),-6.99% (inactive)
16,O=C1NC(=O)C(C/C=C/c2ccccc2)C(=O)N1,0.48% (inactive)
17,Nc1ccc(Cc2ccc(N)c(Cl)c2)cc1Cl,7.24% (inactive)
18,CC[N+]1(C)CCCC(OC(=O)C(O)(c2ccccc2)c2ccccc2)C1 (stereo not given),-7.55% (inactive)
19,CC(=O)OC1C2(CC3N4C(=O)C5(CO)SSC4(CC31O)C(=O)N5C)OC(C)C(C)(C)C2=O (stereo not given),107% (active)
20,Cc1cccc(NC(=O)N2CC3CC(C2)c2cccc(=O)n2C3)c1 (stereo not given),3.66% (inactive)
21,CN(C)C(=O)NC(O)C(Cl)(Cl)Cl (stereo not given),5.54% (inactive)
22,CN(C)C(=O)Oc1cc(=O)n2c3c(cccc13)CCC2,30.3% (inactive)
23,CC12CCC(O)CC1CCC1C2CCC2(C)C(C(=O)CC(O)C(F)(F)F)CCC12 (stereo not given),-91.4% (inactive)
24,CCOP(=O)(OCC)C(O)c1ccc(OC)cc1OC (stereo not given),3.38% (inactive)
25,CCOc1ccc(C2SCC(=O)Nc3c2c(C)nn3C2CCOC(C)(C)C2)cc1 (stereo not given),7.72% (inactive)
